In PubChem BioAssay (NCATS):
Values without a mark were called inactive. Calls follow the shape of the dose curve; as a rule, active = well fitted curve in the direction sought with a large enough effect; inconclusive = small, poorly fitted or top-dose-only effect, or another doubt; inactive = no such curve, though single readings can be large or run the other way.

Test: Validation qHTS assay for inhibitors of Activation Induced Cytidine Deaminase (AID): UDG Counterscreen signal (AID 1347427); also: 0% is about no effect
Details: biochemical UDG counterscreen, fluorescence signal; series mostly up to 115 µM; activity, negative = inhibition: at the top concentration
Procedure, shortened: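 Fluorescence at 560 nm excitation, 665 nm emission reports UDG signal after 250 mM NaOH (2x) addition and 30 min. Enzymes (AID 1 uM, UDG 2 U/mL, at 4/3x) preincubated 10 min with compound, then 4 h with 4x 250 nM DJC20/DJC23 substrate at room temperature.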

Row | SMILES | activity, negative = inhibition [%]
1 | CC(=O)OCC1=C(C(=O)O)N2C(=O)[C@@H](NC(=O)CCC[C@@H](N)C(=O)O)[C@H]2SC1 | 6
2 | Cc1o[nH]c(=O)c1CC(N)C(=O)O (configuration not stated) | 10
3 | NC(Cc1cc(O)c(O)cc1O)C(=O)O (configuration not stated) | -19.1
4 | CCCN1CCc2cc(O)cc3c2[C@H]1Cc1ccc(O)c(O)c1-3 | 10.1
5 | O=C1C=CC(=O)C=C1 | 9.29
6 | NC(N)=Nc1ccc2[nH]c3c(c2c1)C[C@@]1(O)[C@H]2Cc4ccc(O)c5c4[C@@]1(CCN2CC1CC1)[C@H]3O5 | -11.8
7 | NC(CCCCCP(=O)(O)O)C(=O)O (configuration not stated) | 14.5
8 | CC(C)NP(=O)(NC(C)C)OP(=O)(NC(C)C)NC(C)C | 4.13
9 | COc1ccc2[nH]cc(CCN)c2c1 | 3.26
10 | Cc1[nH]c2ccc(O)cc2c1CCN | -1.57
11 | NNC(N)=O | -7.21
12 | Cc1sc2ccccc2c1CC1=NCCN1 | 8.98
13 | COc1ccc2[nH]c3c(c2c1)CCNC3 | 10.8
14 | C[C@H](N)CN1CCc2ccc(Br)cc21 | 12.2
15 | NC(=O)c1ccc(OCC(O)CN2CC=C(c3ccc(F)cc3)CC2)cc1 (configuration not stated) | 4.64
16 | CCCn1c(=O)c2[nH]c(C3CCCC3)nc2n(CCCOC(=O)c2ccc(S(=O)(=O)F)cc2)c1=O | 11.3
17 | CCCN(CCC)C1Cc2cc(OC)c(OC)cc2C1 | 7.22
18 | CN1CCC(c2c[nH]c3ccc(O)cc23)CC1 | 16.6
19 | CCCN1CC[C@@H]2c3cc(O)ccc3CC[C@@H]21 | 7.04
20 | C[N+](C)(C)CCOC(=O)CBr | 16
21 | c1ccc2c(N3CCNCC3)cccc2c1 | -8.77
22 | CCS(=O)(=O)Nc1cccc(C(=C2CCCCC2)c2cnc[nH]2)c1 | 10.6
